Biological target: T1, Aurora kinase C (Homo sapiens) (UniProt Q9UQB9);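 note: reported value is a mean inhibition of Aurora-C from the GSK PKIS screening panel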
T1 sequence (whole entry): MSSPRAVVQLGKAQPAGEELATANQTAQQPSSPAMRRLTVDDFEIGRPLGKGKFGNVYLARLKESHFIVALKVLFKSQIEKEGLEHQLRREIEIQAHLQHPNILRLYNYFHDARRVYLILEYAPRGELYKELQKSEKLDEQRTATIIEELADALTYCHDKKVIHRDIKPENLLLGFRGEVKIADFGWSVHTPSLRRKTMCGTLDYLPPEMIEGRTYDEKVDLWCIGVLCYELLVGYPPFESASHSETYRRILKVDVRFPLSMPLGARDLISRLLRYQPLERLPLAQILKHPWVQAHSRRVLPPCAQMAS
Settings: at 1 µM

| SMILES | inhibition [%] |
| --- | --- |
| Nc1nccc(-c2c(-c3ccc(F)cc3)nn3cc(C(F)(F)F)ccc23)n1 | 0.73 |
| CN1CCN(C(=O)c2ccc(NC(=O)Nc3ccc(N(C)c4ccnc(Nc5ccc(CS(C)(=O)=O)cc5)n4)cc3)cc2)CC1 | 95.3 |
| CCn1c(-c2nonc2N)nc2c(C#CC(C)(C)O)nc(OCCNC)cc21 | 3.76 |
| COc1ccc(-c2nn3ncccc3c2-c2ccnc(Nc3cccc(C(F)(F)F)c3)n2)cc1 | 5.91 |
| Cc1ccc(C(=O)NC2CC2)cc1-c1ccc2[nH]ncc2c1 | 0.5 |
| Cc1ccc2c(c1)/C(=N/Nc1ccc(S(N)(=O)=O)cc1)C(=O)N2 | 23.6 |
| FC(F)(F)c1ccc(-c2nn3ncccc3c2-c2ccnc(Nc3ccc4c(c3)OCCO4)n2)cc1 | 12.1 |
| NS(=O)(=O)c1ccc(Nc2cc(-c3cccc(O)c3)n[nH]2)cc1 | 19.6 |
| Cc1cc(O)cc(C)c1/C=C/c1cncc(C(=O)N(C)C)c1 | 2.63 |
| COc1cc(Nc2nccc(-c3cnn4ncccc34)n2)cc(OC)c1 | 94.4 |
| COc1cccc(-n2ncc3c(N/N=C/c4ccc(C)cc4)ncnc32)c1 | 4.66 |
| [O-][S+]1CCN(Cc2ccc(-c3ccc4ncnc(Nc5ccc(OCc6ccccc6)c(Cl)c5)c4c3)o2)CC1 | 1.6 |
| COc1ccc2ncnc(Nc3ccc(OCc4ccccc4)cc3)c2c1 | 10.5 |
| CN(C)C(=O)O[C@H]1CN[C@H](C#Cc2cc3ncnc(Nc4ccc(OCc5cccc(F)c5)c(Cl)c4)c3s2)C1 | 8.8 |
| NS(=O)(=O)c1ccc(NC=C2C(=O)Nc3ccc4ncsc4c32)cc1 | 92.2 |
| CS(=O)(=O)CCNCc1nc(-c2ccc3ncnc(Nc4ccc(OCc5cccc(C(F)(F)F)c5)cc4)c3c2)cs1 | 5.59 |
| CCS(=O)(=O)c1ccc(OC)c(Nc2nccc(N(C)c3ccc4c(C)n[nH]c4c3)n2)c1 | 28.2 |

| SMILES | inhibition [%] |
| --- | --- |
| Nc1nccc(-c2c(-c3ccc(F)cc3)ncn2CCCN2CCOCC2)n1 | -2.92 |
| COC(=O)c1ccc2c(c1)C(=Cc1cc(Br)c(O)c(Br)c1)C(=O)N2 | 15.2 |
| COc1cc2ncnc(Nc3ccc4c(cnn4Cc4ccccc4)c3)c2cc1OC | 23.7 |
| O=S(=O)(CCOCc1ccc(-c2ccc3ncnc(Nc4ccc(OCc5cccc(F)c5)c(Cl)c4)c3c2)o1)c1ccccc1 | 5.99 |
| NC(=O)c1sc(-n2cnc3ccccc32)cc1OCc1ccccc1Br | 8.84 |
| NS(=O)(=O)c1cccc(-c2cc3ccncc3cc2OCc2ccccc2)c1 | 12.4 |
| Cc1cc(Cl)cc2c1NC(=O)C2=NNc1ccc(S(N)(=O)=O)cc1 | -3.99 |
| Oc1cccc(-c2nc(-c3ccccc3)[nH]c2-c2ccncc2)c1 | -2.07 |
| COC(=O)Nc1nc2cc(Oc3ccc(NC(=O)Nc4cccc(Br)c4)cc3)ccc2[nH]1 | 42.5 |
| Nc1nccc(C#Cc2cncnc2Nc2ccc(OCc3cccc(F)c3)c(Cl)c2)n1 | 10.1 |
| O=C1Nc2ccc(-c3cccnc3)cc2C1=Cc1cc(Br)c(O)c(Br)c1 | 31.7 |
| Nc1ccc(C#Cc2cncnc2Nc2ccc(OCc3cccc(F)c3)c(Cl)c2)cc1 | 2.24 |
| NS(=O)(=O)c1cccc(Nc2cc(-c3ccc(F)cc3)n[nH]2)c1 | 0.46 |
| CCS(=O)(=O)c1ccc(OC)c(Nc2ncc(-c3cccc(OC)c3)o2)c1 | 14.6 |
| CCn1c(-c2nonc2N)nc2ccc(F)cc21 | -2.72 |
| O=C1Nc2ccccc2/C1=C/Nc1ccc2[nH]c(=O)[nH]c2c1 | 81.9 |
| CS(=O)(=O)Nc1cccc(-c2ccc3c(NC(=O)C4CC4)n[nH]c3c2)c1 | 15.6 |

Biological target: Serine/threonine-protein kinase 10 (Homo sapiens) (UniProt O94804);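 note: mean percent inhibition of LOK (STK10)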
Sequence (O94804 whole entry, looked up): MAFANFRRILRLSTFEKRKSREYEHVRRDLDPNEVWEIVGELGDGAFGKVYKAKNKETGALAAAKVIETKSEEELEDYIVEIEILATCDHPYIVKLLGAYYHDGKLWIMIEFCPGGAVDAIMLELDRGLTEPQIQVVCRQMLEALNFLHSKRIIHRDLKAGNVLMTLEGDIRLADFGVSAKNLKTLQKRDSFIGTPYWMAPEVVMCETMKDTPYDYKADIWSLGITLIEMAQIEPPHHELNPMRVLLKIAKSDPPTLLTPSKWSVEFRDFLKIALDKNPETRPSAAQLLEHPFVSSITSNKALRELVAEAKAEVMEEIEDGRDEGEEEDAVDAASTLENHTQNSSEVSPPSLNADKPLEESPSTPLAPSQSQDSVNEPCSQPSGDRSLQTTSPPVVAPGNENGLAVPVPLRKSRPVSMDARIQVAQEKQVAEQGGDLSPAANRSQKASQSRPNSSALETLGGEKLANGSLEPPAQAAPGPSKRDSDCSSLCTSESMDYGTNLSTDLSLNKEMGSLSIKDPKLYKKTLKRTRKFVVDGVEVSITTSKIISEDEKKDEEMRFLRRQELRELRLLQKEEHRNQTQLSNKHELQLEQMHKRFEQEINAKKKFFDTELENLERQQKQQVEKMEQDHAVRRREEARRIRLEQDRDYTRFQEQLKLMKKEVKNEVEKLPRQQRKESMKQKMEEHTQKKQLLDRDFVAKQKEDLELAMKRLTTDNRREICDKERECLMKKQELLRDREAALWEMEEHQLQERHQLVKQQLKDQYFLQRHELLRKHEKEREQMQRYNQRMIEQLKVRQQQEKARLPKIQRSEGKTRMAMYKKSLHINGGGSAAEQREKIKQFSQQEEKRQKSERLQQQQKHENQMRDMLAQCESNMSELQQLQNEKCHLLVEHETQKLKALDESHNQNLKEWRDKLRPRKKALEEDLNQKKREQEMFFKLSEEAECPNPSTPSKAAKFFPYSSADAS
Settings: at 0.1 µM

| SMILES | inhibition [%] |
| --- | --- |
| Nc1nccc(-c2c(-c3ccc(F)cc3)nn3cc(C(F)(F)F)ccc23)n1 | -0.92 |
| CN1CCN(C(=O)c2ccc(NC(=O)Nc3ccc(N(C)c4ccnc(Nc5ccc(CS(C)(=O)=O)cc5)n4)cc3)cc2)CC1 | 26.3 |
| CCn1c(-c2nonc2N)nc2c(C#CC(C)(C)O)nc(OCCNC)cc21 | 5.14 |
| COc1ccc(-c2nn3ncccc3c2-c2ccnc(Nc3cccc(C(F)(F)F)c3)n2)cc1 | 6.76 |
| Cc1ccc(C(=O)NC2CC2)cc1-c1ccc2[nH]ncc2c1 | -0.03 |
| Cc1ccc2c(c1)/C(=N/Nc1ccc(S(N)(=O)=O)cc1)C(=O)N2 | 0.32 |
| FC(F)(F)c1ccc(-c2nn3ncccc3c2-c2ccnc(Nc3ccc4c(c3)OCCO4)n2)cc1 | 10.5 |
| NS(=O)(=O)c1ccc(Nc2cc(-c3cccc(O)c3)n[nH]2)cc1 | 6.23 |
| Cc1cc(O)cc(C)c1/C=C/c1cncc(C(=O)N(C)C)c1 | 3.87 |
| COc1cc(Nc2nccc(-c3cnn4ncccc34)n2)cc(OC)c1 | 5.8 |
| COc1cccc(-n2ncc3c(N/N=C/c4ccc(C)cc4)ncnc32)c1 | 5.12 |
| [O-][S+]1CCN(Cc2ccc(-c3ccc4ncnc(Nc5ccc(OCc6ccccc6)c(Cl)c5)c4c3)o2)CC1 | 3.93 |
| COc1ccc2ncnc(Nc3ccc(OCc4ccccc4)cc3)c2c1 | 4.51 |
| CN(C)C(=O)O[C@H]1CN[C@H](C#Cc2cc3ncnc(Nc4ccc(OCc5cccc(F)c5)c(Cl)c4)c3s2)C1 | 4.18 |
| NS(=O)(=O)c1ccc(NC=C2C(=O)Nc3ccc4ncsc4c32)cc1 | 6.33 |
| CS(=O)(=O)CCNCc1nc(-c2ccc3ncnc(Nc4ccc(OCc5cccc(C(F)(F)F)c5)cc4)c3c2)cs1 | 6.68 |
| CCS(=O)(=O)c1ccc(OC)c(Nc2nccc(N(C)c3ccc4c(C)n[nH]c4c3)n2)c1 | 43.4 |

| SMILES | inhibition [%] |
| --- | --- |
| Nc1nccc(-c2c(-c3ccc(F)cc3)ncn2CCCN2CCOCC2)n1 | 3.38 |
| COC(=O)c1ccc2c(c1)C(=Cc1cc(Br)c(O)c(Br)c1)C(=O)N2 | 6.1 |
| COc1cc2ncnc(Nc3ccc4c(cnn4Cc4ccccc4)c3)c2cc1OC | 0.29 |
| O=S(=O)(CCOCc1ccc(-c2ccc3ncnc(Nc4ccc(OCc5cccc(F)c5)c(Cl)c4)c3c2)o1)c1ccccc1 | 2.38 |
| NC(=O)c1sc(-n2cnc3ccccc32)cc1OCc1ccccc1Br | 17.4 |
| NS(=O)(=O)c1cccc(-c2cc3ccncc3cc2OCc2ccccc2)c1 | 8.31 |
| Cc1cc(Cl)cc2c1NC(=O)C2=NNc1ccc(S(N)(=O)=O)cc1 | 1.5 |
| Oc1cccc(-c2nc(-c3ccccc3)[nH]c2-c2ccncc2)c1 | 4.37 |
| COC(=O)Nc1nc2cc(Oc3ccc(NC(=O)Nc4cccc(Br)c4)cc3)ccc2[nH]1 | 20.5 |
| Nc1nccc(C#Cc2cncnc2Nc2ccc(OCc3cccc(F)c3)c(Cl)c2)n1 | 5.76 |
| O=C1Nc2ccc(-c3cccnc3)cc2C1=Cc1cc(Br)c(O)c(Br)c1 | 3.55 |
| Nc1ccc(C#Cc2cncnc2Nc2ccc(OCc3cccc(F)c3)c(Cl)c2)cc1 | 5.13 |
| NS(=O)(=O)c1cccc(Nc2cc(-c3ccc(F)cc3)n[nH]2)c1 | 4.31 |
| CCS(=O)(=O)c1ccc(OC)c(Nc2ncc(-c3cccc(OC)c3)o2)c1 | 4.31 |
| CCn1c(-c2nonc2N)nc2ccc(F)cc21 | 9.56 |
| O=C1Nc2ccccc2/C1=C/Nc1ccc2[nH]c(=O)[nH]c2c1 | 8.73 |
| CS(=O)(=O)Nc1cccc(-c2ccc3c(NC(=O)C4CC4)n[nH]c3c2)c1 | 3.13 |

Reference: ChEMBL document CHEMBL1961873, “Compounds: GSK PKIS; Assays: Nanosyn kinase panel” (2012)
